Assay outcomes as filed in PubChem.
Only some compounds are listed: those with a hit (about 19% of all), similar ones and a draw of the others.
HT1080 IDH1KD tx: kills HT-1080 cells with IDH1 knockdown; HT-1080 IDH1 knockdown viability, ATP luminescence, 48 h; Potency, µM (highest dose often 46.1 µM), for the others: at the top dose activity, negative = toxicity, hits mostly cytotoxic; 2% of 360,000 active; AID 686971;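 further: potency means the concentration at half of the fitted maximal effect; 0% = DMSO wells and -100% = cell-free medium wells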
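Viability of IDH1-knockdown HT-1080 fibrosarcoma cells was assessed by CellTiter-Glo after 48 h at 37 °C with titrated compound; concentration-effect curves were classified by fit quality and response size.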
DT40 TDP1 no CPT: qHTS for Inhibitors of human tyrosyl-DNA phosphodiesterase 1 (TDP1): qHTS in cells in absence of CPT. DT40 Tdp1-/- hTDP1 cells, no CPT, ATP luminescence, 48 h. Potency, µM (top dose mostly 46.2 µM), inactives show at the highest dose activity change, negative = growth inhibition, usual class: inhibitors. 15% of 420,000 active. AID 686978, 2013; further: potency means the concentration at half of the fitted maximal effect; nearly all actives have a fitted effect of over 55% in size
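Growth of hTDP1-complemented DT40 Tdp1-knockout cells is measured by ATP luminescence after at least 48 hr compound exposure at 37 °C, with DMSO substituting for the 20 nM CPT used in the parallel screen.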
HT1080NT lethal: kills 2HG-producing HT-1080-NT fibrosarcoma cells. HT-1080-NT fibrosarcoma viability, CellTiter-Glo ATP luminescence, 48 h. Potency, µM (highest dose often 46.1 µM), for the others: top-dose activity, negative = less viability, hits mostly cytotoxic. 1.6% of 360,000 active. AID 686970;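 further: NT is the 2HG producing partner of a matched IDH1 knockdown line; potency means the concentration at half of the fitted maximal effect; 0% = DMSO-treated cells and -100% = media-only wells without cells; nearly all actives have a fitted effect of over 55% in size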
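HT-1080-NT; 750 cells/well; 5% FBS RPMI; 48 h compound, 37 degrees C; CellTiter-Glo luminescence; curve fitting and curve-class assignment.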
IL-1B inflam inh: blocks inflammasome-driven IL-1 beta release; activity change, % at 57.5 µM; 4.7% of 360,000 active; THP-1 LPS/ATP IL-1B secretion, AlphaLISA, 16 h; active compounds read low; in the data active means activity change below about -50%; inconclusive means mostly about -30% to -49%
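THP-1 cells pretreated 1 hr with compounds (up to 57.5 uM final), then stimulated with LPS (250 ng/mL final) plus ATP (1.25 mM final); secreted IL-1B measured by AlphaLISA after 16 hr, decreased signal indicating inhibition.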
TDP1 cell CPT: growth inhibition of DT40 Tdp1-/-;hTDP1 cells with camptothecin (screen for TDP1 inhibitors); chicken DT40 Tdp1-/-;hTDP1 cells + 20 nM CPT, ATP luminescence, 48 h; Potency, µM (doses to about 46.2 µM), for the others: top-dose activity change, negative = growth inhibition, actives largely listed as inhibitors; 12% of 420,000 active; AID 686979; further: potency means the concentration at half of the fitted maximal effect; nearly all actives have a fitted effect of over 55% in size
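Cell growth measured by CellTiter-Glo luminescence after a minimum 48 h, 37 C compound exposure with 20 nM CPT in Tdp1-knockout DT40 cells stably expressing hTDP1, seeded 400/well; qHTS titration format.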
* hit, by the source's call; ? = inconclusive; . = not tested or not shown; [ ] = another dose, or the depositor's remark. Unless noted, the call rests on the fitted dose curve; in most records, active means well fitted curve in the direction sought with a large enough effect; inconclusive means small, poorly fitted or top-dose-only effect, or another doubt; inactive means no such curve, though single readings can be large; an effect the other way counts as inactive or inconclusive. Unless noted, on the % scale 0 is the no-effect control and ±100 the full control effect.

SMILES	HT1080 IDH1KD tx	DT40 TDP1 no CPT	HT1080NT lethal	IL-1B inflam inh	TDP1 cell CPT
C/C(=N\NC(=O)c1c(Cl)cnn1C)c1ccc(NC(=O)c2ccncc2)cc1	-26.8%	20.6µM*	0.9%	14.5	?
COC(=O)c1ccccc1NC(=O)CCCn1nc([N+](=O)[O-])c(Br)c1C	1.0%	-20.4%	-3.7%	20.5	14.6µM*
O=C(OCc1ccccc1)/C(=C/c1cccc([N+](=O)[O-])c1)NC(=O)c1ccco1	-13.2%	-20.3%	-6.6%	-50.3*	?
COc1ccc(Cl)cc1NC(=O)CN1CCC(NC(=O)C2CC2)CC1	-13.3%	?	-2.6%	20.4	23.1µM*
Cc1ccc[n+](C(C)C(=O)Nc2ccc(C)c([N+](=O)[O-])c2)c1 (stereo unspecified)	-3.0%	-20.9%	4.3%	-24.8	2.7%
CN(C)CCN(C(=O)c1ccc(S(=O)(=O)N(C)C)cc1)c1nc2cc3c(cc2s1)OCCO3	7.1%	-25.5%	3.4%	7.6	0.0%
O=C(C[C@H]1C[C@H](C(=O)N2CCOCC2)[C@@]2(CCC3CCCC3)c3[nH]c4ccc(Cl)cc4c3CCN2C1=O)NCCN1CCOCC1	6.6%	?	7.7%	-1.6	?
CCc1ccc(N=C2NC(=O)CS2)cc1	22.2%	-21.8%	20.5%	0.2	-7.8%
COc1ccc(OC)c(NC(=O)c2cc3cccc(OC)c3oc2=O)c1	.	-13.4%	.	.	-11.8%
O=C(CSc1nnc(-c2ccc3c(c2)OCO3)o1)Nc1ncc(C(F)(F)F)cc1Cl	-0.3%	16.4µM*	-0.7%	25.2	?
COc1cc2c(-c3ccc4cc[nH]c4c3)c(-c3ccc(C#N)cc3)oc(=O)c2cc1OC	-7.9%	9.2µM*	-4.0%	14.8	5.8µM*
CCN(CC)c1ccc(/C=C/c2ccc3ccc(OC)cc3[n+]2CC)cc1	?	0.184µM*	?	-82.6*	0.0651µM*
COc1ccc(C(=O)/C=C/c2cn(CC(O)CN3CCOCC3)c3ccccc23)cc1 (stereo unspecified)	?	?	?	-93.5*	?
O=C(COC(=O)c1cc(-c2cccc(Br)c2)nc2ccccc12)NCC1CCCO1 (stereo unspecified)	-2.0%	-16.8%	2.7%	12.9	0.0164µM*
O=C(COc1ccc(Cl)cc1Cl)N1CCCN(C(=O)COc2ccc(Cl)cc2Cl)CC1	?	?	-26.9%	-75.9*	?
O=C(NCC1Cc2cc(F)cc(-c3cnccn3)c2O1)c1cccc(Cl)c1 (stereo unspecified)	.	18.4µM*	.	.	?
CN(C)c1ccc(Nc2ncnc3ccc(Br)cc23)cc1	-6.4%	?	-3.9%	-10.1	?
CCOC(=O)[C@]12CCCC=C1N(Cc1cccc3ccccc13)C(=O)[C@H](CC(=O)NCc1cccc3ccccc13)C2	-28.1%	?	-10.4%	-6.4	?
COc1ccccc1NS(=O)(=O)c1ccc(NC(=O)Cc2cccs2)cc1	-7.8%	?	-7.0%	0.0	?
CCN(CC)S(=O)(=O)c1ccc(OCC(=O)NCc2ccco2)cc1	2.0%	-18.9%	4.7%	-0.8	?
O=C(NC(=S)NC1CCCCC1)c1ccc(F)cc1	0.2%	-10.5%	-10.9%	-2.2	-17.4%
CCc1ccccc1NC(=O)C(CC)Sc1nc2cc3c(cc2c(=O)n1Cc1ccco1)OCO3 (stereo unspecified)	-1.6%	?	-2.9%	6.7	16.4µM*
CC(N)c1csc(Nc2ccc(S(C)(=O)=O)cc2)n1 (stereo unspecified)	-0.1%	-0.4%	6.9%	-3.3	16.1%
Cc1cc(C)[n+](C)c2ccccc12	.	-9.5%	.	.	2.9%
O=C(CN1C(=O)NC2(CCCC2)C1=O)OCCOc1ccc(Cl)cc1Cl	-0.7%	?	3.3%	1.2	?
SMILES	HT1080 IDH1KD tx	DT40 TDP1 no CPT	HT1080NT lethal	IL-1B inflam inh	TDP1 cell CPT
CC(C)CN(C(=O)COC(=O)Cc1cccc2ccccc12)c1c(N)n(Cc2ccccc2)c(=O)[nH]c1=O	2.3%	-0.9%	4.5%	-5.0	-1.0%
COCCNc1nc(Oc2ccc(C(N)=O)cc2)c2sccc2n1	-3.7%	?	-25.2%	-19.6	?
CC(Oc1ccc(Br)cc1)C(=O)Nc1ccncc1 (stereo unspecified)	-15.2%	?	?	12.0	?
CCCCCNC(=O)C(C1CC1)n1c(=O)c(-c2ccco2)nc2ccccc21 (stereo unspecified)	3.4%	13µM*	-11.2%	15.1	14.6µM*
O=[N+]([O-])c1cccc(-c2csc(Nc3ccccc3)n2)c1	?	29.1µM*	?	-104.9*	?
C=CCSc1nc2ccccc2n1C(=O)/C=C/c1ccc(OC)c(OC)c1	2.51µM*	3.55µM*	?	-101.8*	5.01µM*
COC(=O)Cc1ccc(NC(=S)NCc2cccc(OC)c2)cc1	4.1%	?	-1.3%	4.9	-0.9%
Cc1cccnc1NC(=O)c1cccc(NC(=O)CC2SC(N3CCCCC3)=NC2=O)c1 (stereo unspecified)	-5.4%	-13.2%	-3.2%	1.8	5.6%
COc1ccc(C(=O)C2CCCN(C(=O)Cn3nc(C)nc3C)C2)cc1F (stereo unspecified)	2.4%	-13.6%	-0.1%	19.3	-5.6%
COc1ccccc1-c1ccnc(-n2ncc(C(=O)N3CCCCC3c3cccnc3)c2C)n1 (stereo unspecified)	.	-12.7%	.	.	12.6%[9.04 µM]
Cc1nc(-c2cccnc2)sc1C(=O)Nc1cccc(C(F)(F)F)c1	18.4%	18.4µM*	10.2%	10.0	?
Cc1ccccc1-c1nnc(SCCOc2ccc3c(C)cc(=O)oc3c2)o1	25.2%	?	26.4%	-25.3	?
CCOC(=O)C1CCCN(C(=O)c2cnn(-c3nccc(-c4cc(C)sc4C)n3)c2C)C1 (stereo unspecified)	.	?	.	.	2.5%[9.04 µM]
CC(C)C(=O)Nc1ccc(N2CCN(C(=O)c3cccs3)CC2)cc1	22.4%	?	12.9%	10.1	-13.9%
COc1cc2sc3ccc(-c4ccc(CN5CCOCC5)cc4)cc3c(=O)c2cc1OC	19.2%	13µM*	20.1%	-2.8	18.4µM*
C[C@@H](NC(=O)Cn1ccc(NC(=O)OCc2ccccc2)nc1=O)c1cccc2ccccc12	-12.7%	?	-20.7%	-24.7	?
Cc1ccc(C)c(NC(=O)N2CCN(c3nnc(C)c4c(C)n(-c5ccccc5)nc34)CC2)c1	.	-2.8%	.	.	-12.0%
O=C(C1CCCCC1)N(Cc1cccnc1)c1nc2c(F)cc(F)cc2s1	.	14.6µM*	.	.	20.6µM*
c1ccc2c(c1)[nH]c1c(N3CCCC3)ncnc12	-11.0%	5.17µM*	-11.8%	-6.1	5.8µM*
O=C(c1ccncc1)N1N=C(c2ccc(Cl)cc2)CC1c1ccccc1O (stereo unspecified)	-16.9%	?	-20.7%	?	?
CCOC(=O)CN(C)Cc1cn[nH]c1-c1ccc2cc(OC)ccc2c1	-16.5%	13µM*	-14.9%	-63.8*	16.4µM*
CC(Oc1ccc(Br)cc1)C(=O)Nc1cc(Cl)ccc1N1CCN(C)CC1 (stereo unspecified)	20.6µM*	?	13µM*	-86.2*	?
